Experimental findings from PubChem BioAssay AID602387 (Sanford-Burnham Center for Chemical Genomics, 2012) are described below.

Structures are written as SMILES. In all, about 2,300 compounds went through this assay and about 30 (1%) were called active.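 How the source made its calls: active means activation of at least 30% at 10 µM; inactive means the rest.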 Only a sample is shown.

A short description of the experiment: spectral interference with molecular beacon fluorescence, confirmation, artefact control for DNMT1 inhibitor project, biochemical, fluorescent molecular beacon, single concentration (AID 602387).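 Further: DNMT1 catalytic domain with a HinP1I cleavage step and a FAM/dabcyl DNA beacon.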 The settings on record: DNMT1 molecular beacon spectral interference counterscreen, fluorescence 485/520; at 10 µM; active compounds read high. In general terms: Counterscreens check selectivity or assay interference.
For the molecule `Cc1cc(O)c(C(=O)/C=C/c2c(F)c(F)c(F)c(F)c2F)c(=O)o1`, the activation (fluorescence interference) is 6.03% (inactive).
On to `NNc1cccc(C=Cc2ccccc2)cc1=O`, for which the activation (fluorescence interference) is -0.89% (inactive).
Turning to `Cc1ccc(C(=O)NNC(=O)c2cc3cc4ccccc4nc3s2)cc1`, the activation (fluorescence interference) is 4.21% (inactive).
Take `NC1=CC(=O)C(=O)c2cccnc21`: the activation (fluorescence interference) was 34.8% (active).
As for `COc1ccc2sc(-c3ccc(S(C)(=O)=O)cc3)c(-c3ccc(C(N)=O)cc3)c2c1`, the activation (fluorescence interference) was 4.53% (inactive).
Take `COc1ccc(C(=O)OCC(=O)Nc2cccc(C(C)=O)c2)cc1OC`: the activation (fluorescence interference) was 8.78% (inactive).
For the molecule `c1ccc2cc3c(NCCN4CCOCC4)ccnc3cc2c1`, the activation (fluorescence interference) was -0.48% (inactive).
As to `CCOC(=O)N1CC=C2C(C#N)=C(N)C(C#N)(C#N)[C@H](c3cccs3)[C@H]2C1`, the activation (fluorescence interference) was 9.6% (inactive).
Regarding `COc1ccc(NC(=O)CCn2ccnc2)c(OC)c1`, the activation (fluorescence interference) was 5.11% (inactive).
Take `N#Cc1ccccc1CN1C(=O)S/C(=C/c2cccn2-c2cccc(C(=O)O)c2)C1=O`: the activation (fluorescence interference) was 1.4% (inactive).
With `CN(C)/C=C(/C(=O)c1ccc(Cl)cc1)S(=O)(=O)c1ccccc1`, the activation (fluorescence interference) is 1.79% (inactive).
For `Cc1onc(-c2ccccc2)c1C(=O)Nc1ccccc1C#N`, the activation (fluorescence interference) was 3.12% (inactive).
Take `O=C(CCN1C(=O)C2C3C=CC(C3)C2C1=O)Nc1ccccc1F` (stereo not given): the activation (fluorescence interference) was 1.81% (inactive).
In the case of `Cc1ccc2cc(C)c(N3CCC(C)CC3)nc2c1`, the activation (fluorescence interference) is 2.52% (inactive).
In the case of `c1coc(-c2nc3nc4ccccc4n3nc2-c2ccco2)c1` it was 0.5% (inactive); in that of `CCC/C=C(\CCC)C(NC(=O)Cc1ccccc1)c1ccc(C(=O)OC)cc1` (stereo not given), 2.66% (inactive).
`O=c1[nH]c(/C=C/c2cccc(Br)c2)nc2ccccc12`: the activation (fluorescence interference) is -5.42% (inactive).
On to `O=C(COC(=O)/C=C/c1cn(-c2ccccc2)nc1-c1cccnc1)Nc1ccc(Cl)cc1Cl`, for which the activation (fluorescence interference) is -2.13% (inactive).
With `C=CC1=C(C(=O)O)N2C(=O)[C@@H](NC(=O)/C(=N\OCC(=O)O)c3csc(N)n3)[C@H]2SC1`, the activation (fluorescence interference) is 7.32% (inactive).
Regarding `CS(=O)(=O)c1ccc2c(c1)SC1=NC(=O)/C(=C/c3ccco3)C(=N)N12`, the activation (fluorescence interference) is 1.32% (inactive).
In the case of `CC(=O)Nc1ccccc1Sc1ccc2c3c(cccc13)C(=O)N(c1ccc(C)cc1)C2=O` it was 2.58% (inactive).
The same measure for `C=CC[C@@H](CC(=O)N[C@H](CO)Cc1ccccc1)C(=O)N[C@@H](COC(=O)[C@@H](CC=C)Cc1ccc(F)cc1)Cc1c[nH]c2ccccc12`: 10.2% (inactive); for `O=C(COC(=O)c1ccccc1O)NCc1ccco1`: 6.37% (inactive); for `COc1cc(-c2nnc(NC(=O)CS(=O)(=O)c3ccc(Cl)cc3)o2)cc(OC)c1OC`: 5.03% (inactive).
`COC(=O)CCCCC1=CCC2C(=O)C=C(O)C2C1` (stereo not given): the activation (fluorescence interference) is 10.1% (inactive).
